Laboratory results: PubChem BioAssay (NCATS)
Several values for one entry are separate records, joined by “and”; a condition that tells them apart may be missing. Equal entries are not always repeated. Records with an inconclusive call do not appear. A structure can be active in one record and inactive in another. Activity calls are given as the source filed them. The call rests on the fitted dose curve; in most records, active means well fitted curve in the direction sought with a large enough effect; inconclusive means small, poorly fitted or top-dose-only effect, or another doubt; inactive means no such curve, though single readings can be large; an effect the other way counts as inactive or inconclusive.

Tests used:
[1] = Confirmation and Secondary Assay for Modulators of Hemoglobin Beta Chain Splicing at IVS2 654 locus (AID 910);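 further: HeLa cells stably carrying EGFP split by mutant beta-globin IVS2-654 intron; per-well total GFP intensity by laser scanning cytometry after 2-day treatment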
In short: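 Readout: per-well total peak green fluorescence (488 nm ex, 500–520 nm em) from objects 5–250 µm, reflecting correct splicing of an EGFP-654 reporter. Compounds were applied for 2 days at 37 °C to overnight-plated HeLa EGFP-654 cells; controls were DMSO and 500 nM IVS2-654 PNA.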

[2] = molecular target: Cytochrome P450 3A4 (Homo sapiens) (UniProt P08684); assay: qHTS Assay for Inhibitors and Substrates of Cytochrome P450 3A4 (AID 884); further: series mostly up to about 57 µM; nearly all actives have a fitted effect of over 50% in size
In short: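 20 nM human CYP3A4 with 25 uM Luciferin-PPXE (at KM) in 200 mM KPO4, preincubated 10 min with compound; NADPH regeneration started a 60 min RT reaction. Luciferin detected by luminescence, normalized to 57 uM ketoconazole as full inhibition.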

[3] = Cellular Toxicity (caspase-3) HepG2 (AID 654);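 further: cells exposed to compound for 16 hours before reading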
In short: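 HepG2 cells (1500/well) were treated 16 h at 37 °C in complete medium, then caspase 3/7 activity was read by Caspase-Glo luminescence. Data were normalized to DMSO and 100 uM tamoxifen; AC50 came from Hill-equation fits of qHTS concentration-response.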

[4] = Cellular Toxicity (caspase-3) Jurkat (AID 655);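 further: cells exposed to compound for 16 h at 37 °C before reading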
In short: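 Luminescent caspase-3/7 readout (aminoluciferin substrate cleavage) in human T-cell leukemia Jurkat cells after 16 hr compound exposure. Concentration-response normalized to DMSO and 100 uM tamoxifen; AC50 by standard Hill equation.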

[5] = Cellular Toxicity (caspase-3) HUV-EC-C (AID 656)
In short: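 Luminescent caspase-3/7 activation (aminoluciferin substrate cleavage) in HUV-EC-C cells after 16 hr compound exposure, 37°C. Signal normalized to DMSO basal and 100 uM tamoxifen as 100%; AC50 from concentration-response fitted with the Hill equation.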

[6] = Cellular Toxicity (caspase-3) SHSY5Y (AID 657)
In short: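 Luminescent caspase-3/7 readout (aminoluciferin release) in SH-SY5Y cells after 16 h compound exposure in complete medium. Activity scaled between DMSO basal and 10 uM staurosporine as 100%; concentration-response fitted to Hill equation for AC50.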

[7] = Cellular Toxicity (caspase-3) BJ (AID 658)
In short: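 Readout: Caspase-Glo 3/7 luminescence increase in BJ cells after 16 hr treatment at 37 °C. Staurosporine and tamoxifen served as positive controls; AC50 values came from Hill modelling of data normalized to DMSO and 10 uM staurosporine.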

[8] = Cellular Toxicity (caspase-3) MRC-5 (AID 659)
In short: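 Concentration-dependent caspase 3/7 activation is measured in human normal lung fibroblasts (MRC-5) following 16-hour treatment. AC50 values come from standard Hill-equation modeling of luminescence normalized to DMSO and 10 uM staurosporine.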

[9] = Cellular Toxicity (caspase-3) Mesangial (AID 660);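 further: cells exposed to compound for 16 h before the caspase read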
In short: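 Human renal glomerular mesangial cells, 1000/well, 5 h at 37 C before 16 h compound treatment. Caspase-Glo 3/7 luminescence after 20 min; normalized to DMSO and 100 uM tamoxifen, AC50 from Hill fit.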

[10] = Cellular Toxicity (caspase-3) NIH 3T3 (AID 666)
In short: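 Mouse NIH 3T3 fibroblasts (1000/well) treated 16 h at 37 C; caspase-3/7 activity measured by Caspase-Glo 3/7 luminescence after 20 min. Normalized to DMSO and 100 uM tamoxifen; AC50 from Hill fits.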

[11] = Cellular Toxicity (caspase-3) Renal Proximal Tubule (AID 667);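 further: cells exposed to compound for 16 hours at 37 °C before detection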
In short: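 Luminescent caspase 3/7 signal from peptide-aminoluciferin cleavage measures apoptosis in freshly isolated rat kidney proximal tubule cells after 16 h compound exposure. Concentration-response data are normalized to DMSO and 10 uM staurosporine, and AC50 values come from Hill equation fits.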

[12] = molecular target: Guanine nucleotide-binding protein G(i) subunit alpha-1 (Homo sapiens) (UniProt P63096); assay: qHTS Assay for Inhibitors of RGS12 GoLoco Motif Activity (Green Fluorophore) (AID 879);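 further: negative values mean loss of peptide binding seen as reduced polarization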
In short: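 Fluorescence polarization assay: 50 nM Gαi1 with 10 nM FITC-labeled RGS12 GoLoco peptide in 10 mM Tris pH 7.5, 150 mM NaCl, 0.1 mM GDP, 0.05% NP40, 10 min at room temperature with compound.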

[13] = Cellular Toxicity (caspase-3) SK-N-SH (AID 661)
In short: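 Human SK-N-SH neuroblastoma cells, 1500/well, were exposed to compounds for 16 hours at 37 °C. Caspase-Glo 3/7 luminescence was normalized to DMSO (basal) and 10 uM staurosporine (100%), and AC50 came from a Hill fit.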

[14] = Cellular Toxicity (caspase-3) H-4-II-E (AID 663);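 further: cells exposed to compound for 16 hr before readout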
In short: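 Apoptosis induction is scored as increased luminescence from caspase 3/7 substrate cleavage in rat hepatoma H-4-II-E cells exposed to compound for 16 hr. Activity is scaled between DMSO and 100 uM tamoxifen.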

[15] = Cellular Toxicity (caspase-3) N2a (AID 665);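 further: compound exposure lasted 16 h at 37 °C before readout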
In short: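 Mouse N2a neuroblastoma cells, 1500 per well, treated 16 h at 37 °C in complete medium; caspase-3/7 activity by Caspase-Glo luminescence after 1 h. Normalized to DMSO and 10 uM staurosporine; AC50 from Hill fits.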

[16] = molecular target: Cytochrome P450 2D6 (Homo sapiens) (UniProt P10635); assay: qHTS Assay for Inhibitors and Substrates of Cytochrome P450 2D6 (AID 891); further: nearly all actives have a fitted effect of over 60% in size; further: potency means the concentration at half of the fitted maximal effect
In short: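 Human CYP2D6 (5 nM) with 30 uM Luciferin-ME EGE (at Km) in 100 mM KPO4, compound preincubated 10 min, then NADPH regeneration system for 60 min at room temperature. Luciferin read by luminescence; normalized to 1.43 uM quinidine.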

[17] = molecular target: Cytochrome P450 3A4 (Homo sapiens) (UniProt P08684); assay: qHTS Assay for Activators of Cytochrome P450 3A4 (AID 885); further: nearly all actives have a fitted effect of over 65% in size
In short: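 Steps: enzyme/substrate mix dispensed; compound added, 10 min RT; NADPH regeneration solution added, 60 min RT; luciferin detection buffer stops reaction; 20 min later luminescence measured.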

Measured: Potency

Chain of Cytochrome P450 2D6 (Homo sapiens) (P10635 whole entry, looked up): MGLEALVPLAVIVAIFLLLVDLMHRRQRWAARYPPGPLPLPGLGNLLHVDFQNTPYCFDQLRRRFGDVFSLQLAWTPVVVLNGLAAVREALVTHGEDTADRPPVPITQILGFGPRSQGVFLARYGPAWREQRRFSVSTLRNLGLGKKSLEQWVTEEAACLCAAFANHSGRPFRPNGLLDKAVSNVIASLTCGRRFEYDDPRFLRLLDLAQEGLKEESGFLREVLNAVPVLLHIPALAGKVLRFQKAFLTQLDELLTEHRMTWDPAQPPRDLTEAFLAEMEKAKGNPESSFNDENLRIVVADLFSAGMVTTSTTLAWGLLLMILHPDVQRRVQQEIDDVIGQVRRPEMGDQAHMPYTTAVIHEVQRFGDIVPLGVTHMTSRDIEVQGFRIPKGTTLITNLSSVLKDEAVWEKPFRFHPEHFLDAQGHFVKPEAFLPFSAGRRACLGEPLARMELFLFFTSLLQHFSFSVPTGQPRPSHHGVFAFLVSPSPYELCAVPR
Chain of Guanine nucleotide-binding protein G(i) subunit alpha-1 (Homo sapiens) (P63096 whole entry, looked up): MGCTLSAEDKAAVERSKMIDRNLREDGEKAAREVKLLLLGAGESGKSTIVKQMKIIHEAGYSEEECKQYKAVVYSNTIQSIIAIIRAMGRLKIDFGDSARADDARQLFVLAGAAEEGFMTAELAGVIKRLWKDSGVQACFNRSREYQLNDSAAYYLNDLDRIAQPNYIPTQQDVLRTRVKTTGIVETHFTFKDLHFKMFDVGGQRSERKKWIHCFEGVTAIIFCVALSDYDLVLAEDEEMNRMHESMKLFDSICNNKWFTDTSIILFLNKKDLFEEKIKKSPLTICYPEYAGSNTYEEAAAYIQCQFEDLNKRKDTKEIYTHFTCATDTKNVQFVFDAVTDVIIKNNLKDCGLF
Chain of Cytochrome P450 3A4 (Homo sapiens) (P08684 whole entry, looked up): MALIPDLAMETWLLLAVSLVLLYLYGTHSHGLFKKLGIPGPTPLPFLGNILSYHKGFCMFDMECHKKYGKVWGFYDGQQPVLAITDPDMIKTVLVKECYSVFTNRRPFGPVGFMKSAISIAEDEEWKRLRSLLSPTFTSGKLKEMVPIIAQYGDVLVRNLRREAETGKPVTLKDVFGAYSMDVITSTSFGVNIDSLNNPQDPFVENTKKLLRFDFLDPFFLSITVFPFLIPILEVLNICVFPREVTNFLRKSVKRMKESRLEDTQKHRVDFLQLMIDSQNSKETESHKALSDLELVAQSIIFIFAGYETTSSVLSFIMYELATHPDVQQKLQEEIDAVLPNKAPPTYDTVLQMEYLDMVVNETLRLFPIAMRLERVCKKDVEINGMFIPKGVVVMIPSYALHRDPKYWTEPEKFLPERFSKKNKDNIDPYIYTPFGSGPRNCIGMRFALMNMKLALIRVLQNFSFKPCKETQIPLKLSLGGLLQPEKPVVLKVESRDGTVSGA

COc1ccccc1OCC(O)CN1CCN(CC(=O)Nc2c(C)cccc2C)CC1 (stereo not drawn)
inactive: [1]

CC12CC3CC(C)(C1)CC(N)(C3)C2
inactive: [2] | [1]

Clc1ccc(C(c2ccccc2Cl)C(Cl)Cl)cc1 (stereo not drawn)
not listed: [2] | [13] | [14] | [15] | [16] | [17]
inactive: all other assays above

CC(C)Cc1ccc(C(C)C(=O)O)cc1 (stereo not drawn)
inactive: [12] | [2] | [1]

Nc1ccn([C@H]2CC[C@@H](CO)O2)c(=O)n1
not listed: [16] | [17]
inactive: all other assays above

Nc1nnc(-c2cccc(Cl)c2Cl)c(N)n1
inactive: [12]
inactive and 6.31 µM (active): [16]

Fc1ccc([C@@H]2CCNC[C@H]2COc2ccc3c(c2)OCO3)cc1
inactive: [12] | [17]

CCN1CCCC1CNC(=O)c1cc(S(=O)(=O)CC)c(N)cc1OC (stereo not drawn)
inactive: [2]

CC(C)NCC(O)c1ccc(O)c(O)c1 (stereo not drawn)
not listed: [2] | [12] | [16] | [17]
inactive: all other assays above

COc1ccccc1OCCNCC(O)COc1cccc2[nH]c3ccccc3c12 (stereo not drawn)
inactive: [1]

CCC1(C)CC(=O)NC1=O (stereo not drawn)
inactive: [2] | [1]

COc1cc2nc(N(C)CCCNC(=O)C3CCCO3)nc(N)c2cc1OC (stereo not drawn)
inactive: [2] | [1]

Cc1ccc(-c2cc(C(F)(F)F)nn2-c2ccc(S(N)(=O)=O)cc2)cc1
not listed: [2] | [9] | [12] | [14] | [16] | [17]
inactive: all other assays above

CCc1cccc2c3c([nH]c12)C(CC)(CC(=O)O)OCC3 (stereo not drawn)
inactive: [12] | [1]

CN1CCC(=C2c3ccccc3C=Cc3ccccc32)CC1
active: [16] 2.51 µM and 3.98 µM
inactive: [12]

CC1COc2c(N3CCN(C)CC3)c(F)cc3c(=O)c(C(=O)O)cn1c23 (stereo not drawn)
inactive: [1]

O=C(C1CCCCC1)N1CC(=O)N2CCc3ccccc3C2C1 (stereo not drawn)
inactive: [12] | [17] | [1]

COc1ccc(C2CNC(=O)C2)cc1OC1CCCC1 (stereo not drawn)
inactive: [12] | [17]

Nc1c2c(nc3ccccc13)CCCC2
active: [16] 5.01 µM
not listed: [2]
inactive: all other assays above

CCCNCC(O)COc1ccccc1C(=O)CCc1ccccc1 (stereo not drawn)
inactive: [1]
